# Source: PubChem BioAssay
# Vaccinia mCherry: inhibitors of vaccinia virus infection (mCherry reporter signal); Vaccinia virus mCherry reporter infection, fluorescence; Potency, µM (series often up to 36.5 µM), for the others: at the highest dose activity change, negative = inhibition, hits mostly inhibitors; actives 0.63% (n = 310,000); AID 720579; calls by dose curve; tested in A549 cells; also: nearly all actives have a fitted effect of over 35% in size
# Vaccinia Venus: vaccinia inhibition (Venus reporter). Vaccinia virus Venus reporter expression, fluorescence. Potency, µM (doses to about 36.5 µM), for the others: at the highest dose activity change, negative = inhibition, actives largely listed as inhibitors. actives 0.46% (n = 330,000). AID 720580; calls by dose curve; tested in A549 cells; also: nearly all actives have a fitted effect of over 30% in size
# AMA1-RON2 inh: AMA1-RON2 (P. falciparum) interaction inhibition; actives 0.2% (n = 360,000); AlphaScreen AMA1-biotinylated RON2 peptide binding; Potency, µM (highest dose often 58.2 µM), for the others: at the highest dose activity change, negative = inhibition, hits mostly inhibitors; AID 720542;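 also: 0% = vehicle wells and -100% = peptide control; nearly all actives have a fitted effect of over 45% in size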
#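 AMA1 (3D7) with his tag at 25 nM final met compounds first, then biotinylated RON2 peptide at 25 nM; detection used donor plus acceptor beads, 10 µg/mL apiece, read by AlphaScreen after 30 min at room temperature.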
# Pf growth 48h: P. falciparum growth inhibition at 48 hours (one generation); actives 5.9% (n = 310,000); P. falciparum luciferase growth in erythrocytes, 48 h; Potency, µM (doses to about 28.7 µM), without a hit: top-dose activity change, negative = inhibition, hits mostly inhibitors
#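 Cell-based growth assay: transgenic P. falciparum expressing firefly luciferase, cultured in red cells within RPMI 1640 containing 0.5% w/v Albumax, 24 mM bicarbonate and gentamycin. A drop in luciferase activity indicates inhibition.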
# Pf growth 96h: P. falciparum growth inhibition at 96 hours; actives 6.9% (n = 320,000); AID 504834; P. falciparum luciferase reporter growth, 96 h; Potency, µM (titrated, usually from 28.7 µM), without a hit: top-dose activity change, negative = inhibition, usual class: inhibitors
#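 Erythrocytes infected with luciferase-expressing P. falciparum were dispensed at 2% hematocrit and 0.05% parasitemia (final), then incubated with compounds 96 hours at 37 C in 5% CO2. Luminescence after detection reagent addition reported growth.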
# The depositor's hits bear a star; i = inactive; ? = inconclusive; nt = not tested or not shown; [ ] = remark or other dose. Hits are enriched below; roughly 8.7% of the tested compounds scored in any of these assays. Unless noted, calls follow the shape of the dose curve; as a rule, active = well fitted curve in the direction sought with a large enough effect; inconclusive = small, poorly fitted or top-dose-only effect, or another doubt; inactive = no such curve, though single readings can be large; an effect the other way counts as inactive or inconclusive. Unless noted, % is scaled to controls: 0 for no effect and ±100 for the full control effect; potency is read from the fitted curve at half-maximal effect.
SMILES,Vaccinia mCherry,Vaccinia Venus,AMA1-RON2 inh,Pf growth 48h,Pf growth 96h
Cc1ccc(NC(c2cccc(Cl)c2)c2nnc(-c3ccccc3)o2)cc1F (stereo not given),0%,2%,nt,nt,nt
Cc1ccccc1C(=O)N1CCc2cc(-c3nc(NC(=O)Cc4ccc5c(c4)OCO5)sc3C)ccc21,nt,nt,-8%,?,54%
C=C(C)COc1ccc(-c2ncncc2-c2ccccc2OC)c(O)c1,-1%,-26%,4%,13µM*,?
C#CCOCCOCCOCCNc1nc(N2CCN(C(=O)CCCCCCCCCCNC(=O)Cn3cc(C[C@@H](C)O)nn3)CC2)nc(N2CCN(C(=O)CCCCCCCCCCNC(=O)[C@@H]([C@H](C)CC)n3cc(CCCCCN)nn3)CC2)n1,?,?,?,2.3µM*,?
Cc1cccc(N2CCN(S(=O)(=O)c3ccc4c(c3)CC(=O)N4C)CC2)c1C,-1%,-21%,-14%,9.3µM*,?
COc1ccc(C(c2c(NC(=O)c3ccco3)sc(C)c2C)N2CCOCC2)cc1 (stereo not given),-10%,-10%,4%,?,10%
COc1ccc(C(C(=O)NC(C)(C)C)N(Cc2ccc(C)cc2)C(=O)CCC(=O)Nc2cc(C)on2)cc1 (stereo not given),nt,nt,?,9.3µM*,14%
O=C(N/N=C/c1ccc([N+](=O)[O-])o1)c1ccncc1,i[7.34 µM],4%[7.34 µM],-9%,1.9µM*,6.6µM*
S=c1[nH]cnc2scc(-c3ccccc3)c12,i,-22%,14%,?,0.33µM*
COc1ccccc1OCCn1cc(/C=N/NC(N)=S)c2ccccc21,?,1.3µM*,49%,?,?
CCC1CCCCN1CC(O)Cn1c2ccccc2n2c(=O)cc(C)c(C#N)c12 (stereo not given),2%,-11%,17%,?,4.7µM*
Cc1ccc(-c2c(C(=O)N/N=C/c3ccc(OC(C)C)cc3)nnn2-c2nonc2N)cc1,nt,nt,17%,10µM*,?
COc1cccc(CN2CCNC(=O)C2CC(=O)NCCN2CCCCC2=O)c1 (stereo not given),nt,nt,0%,10%,10µM*
CC1(C)CC(=O)C=C(c2ccc(I)cc2)C1,?,-23%,-5%,4.7µM*,?
COCCCNC(=O)c1cnc2c(-c3ccc(F)cc3)c(C)nn2c1C,-12%,-8%,nt,nt,nt
COCCOC(=O)c1[nH]c2c(c1C)C(=O)CC(c1ccco1)C2 (stereo not given),?,-28%,-29%,?,38%
COc1cc(C2NC(=O)CCC2[N+](=O)[O-])c(OC)cc1Br (stereo not given),nt,nt,-9%,35%,6.6µM*
COc1cc(/C=C2\C(=O)N(c3ccccc3)N=C2C)ccc1Oc1ccc([N+](=O)[O-])cc1[N+](=O)[O-],?,-24%,-28%,-17%,10µM*
CCN(c1ccccc1)S(=O)(=O)c1ccc(C(=O)N(CCCN(C)C)c2nc3c(C)cccc3s2)cc1,-9%,-27%,-17%,15µM*,9.3µM*
CN1CCN(C(=O)c2ccc3c(c2)N(Cc2cccc(Cl)c2)C(=O)c2ccccc2S3(=O)=O)CC1,i,-12%,7%,?,12µM*
COc1ccc(-n2c(SCC(=O)NCc3ccc(Cl)cc3)nc3ccsc3c2=O)cc1,-13%,-7%,nt,nt,nt
Cc1nn(-c2ccc(N3CCCC3)nn2)c(C)c1CCC(=O)Nc1ccc(F)cc1F,-12%,-17%,nt,nt,nt
O=C(Nc1ccccn1)C1CCCN(c2ncnc3c2nc2n3CCCCC2)C1 (stereo not given),-7%,-13%,0%,-25%,4%
COc1ccc(CNC(=O)C2CCN(S(=O)(=O)c3cccc(-c4noc(C)n4)c3)CC2)cc1,-5%,-11%,nt,nt,nt
Cc1cc(NC(=O)c2ccc(COc3ccccc3Cl)o2)no1,i,-6%,1%,-19%,-16%
SMILES,Vaccinia mCherry,Vaccinia Venus,AMA1-RON2 inh,Pf growth 48h,Pf growth 96h
CCn1c(C)csc1=NC(=O)c1ccccc1O,-2%,-10%,13%,111%,1.7µM*
CC(=O)N[C@@H](Cc1ccc(O)cc1)CN1C(N)=NC[C@@H]1CC(C)C,i,-2%,21%,15%,21%
COC(=O)c1c(NC(=O)CCC(=O)O)sc(Cc2ccccc2)c1C,i,-19%,-20%,12µM*,4%
c1csc(C2Nc3ccccc3-c3nc4ccccc4n32)c1 (stereo not given),-19%,-15%,13%,?,?
CCOC(=O)C1=C(C)NC(=O)NC1c1ccc(OCC(=O)N2CCCCC2)cc1 (stereo not given),nt,-9%,4%,2%,3%
COc1ccc(C2=NOC(Cn3nc(-c4ccccc4)cc3C(=O)NCc3cccc(C(F)(F)F)c3)C2)cc1 (stereo not given),i,-3%,-1%,nt,nt
S=C(NCCc1ccccc1)N1CCN(C23CC4CC(CC(C4)C2)C3)CC1,-21%,-6%,-19%,9.3µM*,89%
Cn1c2ccccc2c2nnc(SCCOc3ccccc3)nc21,-9%,-9%,nt,nt,nt
